# Bioassay records deposited in PubChem BioAssay by National Center for Advancing Translational Sciences (NCATS).
# Pf growth 48h = Primary qHTS for delayed death inhibitors of the malarial parasite plastid, 48 hour incubation; AID 504832, 2011; Potency, µM (series often up to 28.7 µM), without a hit: at the highest dose activity change, negative = inhibition, most hits filed as inhibitors; P. falciparum luciferase growth in erythrocytes, 48 h; hit rate 5.9% among 310,000; further: potency means the concentration at half of the fitted maximal effect; on the % scale 0 is the no-effect control and ±100 the full control effect
#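 Erythrocytes infected with P. falciparum carrying an integrated firefly luciferase reporter (2% hematocrit, 0.1% parasitemia final) were exposed to compounds in RPMI 1640 with 0.5% Albumax at 37 C, 5% CO2. Growth inhibition was scored as reduced luminescence.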
# CHX counter = Cycloheximide Counterscreen for Small Molecule Inhibitors of Shiga Toxin; cell reporter, cycloheximide protein synthesis inhibition counterscreen; max response, %; hit rate 12% among 300,000; AID 2314, 2010; in the data active means max response mostly above about 13%, no sharp cut-off; inactive means mostly below about 14%; further: read at 38.3 µM for the half of the compounds with a filed dose; 0% is about no effect
# HCV inh = qHTS Assay for Inhibitors of Hepatitis C Virus (HCV); Huh7.5.1 HCVcc-Cre infection, luciferase reporter, 44 h; Potency, µM (highest dose often 41.8 µM), for inactives: at the top dose activity change, negative = inhibition, most hits filed as inhibitors; hit rate 3.4% among 340,000; AID 651820, 2012; further: potency means the concentration at half of the fitted maximal effect; on the % scale 0 is the no-effect control and ±100 the full control effect
#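 1,000 cells/well; 4 h culture; + compound; + HCVcc-Cre (~0.5 moi); 44 h; luciferase substrate, RT 15 min; read 15 sec.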
# Shiga toxin inh = A qHTS for Small Molecule Inhibitors of Shiga Toxin; inhibition, % at 38.7 µM; Vero cells, Shiga toxin protein synthesis inhibition reporter; hit rate 9.2% among 290,000; in the data active means inhibition mostly above about 28%, no sharp cut-off; inactive means mostly below about 43%; further: 0% is about no effect
# Pf growth 96h = Primary qHTS for delayed death inhibitors of the malarial parasite plastid, 96 hour incubation; P. falciparum luciferase reporter growth, 96 h; Potency, µM (top dose mostly 28.7 µM), without a hit: at the top dose activity change, negative = inhibition, hits mostly inhibitors; hit rate 6.9% among 320,000; further: potency means the concentration at half of the fitted maximal effect; on the % scale 0 is the no-effect control and ±100 the full control effect
#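 Cell-based qHTS: luciferase-tagged P. falciparum in erythrocytes (2% hematocrit, 0.05% parasitemia final) incubated with compounds for 96 hours, 37 C, 5% CO2; luciferase detection reagent then added and luminescence measured.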
# HCMV inh = qHTS Assay for inhibitors of the human cytomegalovirus (HCMV). AID 1259415, 2018. HFF cells, HCMV-luciferase reporter, 72 h; hits give low values. hit rate 4.5% among 410,000. activity change, negative = inhibition, % at 57.5 µM; in the data active means activity change below about -60%; inconclusive means no clear call, values can overlap the other calls; inactive means above about -39%; further: on the % scale 0 is the no-effect control and ±100 the full control effect
#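 Cell-based, HFFs, 1000 cells/well, 16 h 37C; cpds in DMSO + HCMV-luc, MOI 1 PFU/cell; 72 h 37C; OneGlo luminescence after 5 min RT; norm. to buffer vs Salinomycin 10uM.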
# An asterisk follows results filed as active; ? = inconclusive; nt = not tested or not shown; ! = a repeat was not active. Most compounds without a hit are left out; they make up all but 21% or so of the library. Unless noted, the call rests on the fitted dose curve; in most records, active means well fitted inhibition curve with a large enough effect; inconclusive means small, poorly fitted or top-dose-only effect, or another doubt; inactive means no such curve, though single readings can be large or run the other way.
SMILES,Pf growth 48h,CHX counter,HCV inh,Shiga toxin inh,Pf growth 96h,HCMV inh
NNC(=O)CNC(c1ccccc1)c1cc(Br)ccc1NC(=O)c1ccc(Br)cc1 (stereo unspecified),8.28µM*,-2.5,?,24.1,-9.3%,-30.7
COC(=O)/C=c1/s/c(=C(/C#N)C(=O)N2CCOCC2)n(-c2ccccc2)c1=O,nt,-4.4,4.1%,-9.4,16.9%,-3.6
CCCC(=O)OC[C@H]1CN(C2CCCC2)S(=O)(=O)c2c(Oc3ccccc3)cccc2O1,nt,nt,nt,nt,nt,22.6
Nc1ccccc1N=Nc1ccccc1N,292.6%,44.0*,-23.6%,51.2*,414.6%,-23.7
O=C(OCC(=O)N1CCNC1=O)c1ccccc1Cl,nt,nt,nt,nt,nt,1.1
Nc1c(C(=O)Nc2ccc(C(F)(F)F)cc2)sc2nc(-c3cccs3)ccc12,nt,nt,nt,nt,nt,0.5
CCOC(=O)c1sc2nc(-c3ccccc3)ccc2c1N,84.5%,91.5*,9.3%,66.9*,-0.8%,21.8
CCOC(=O)CC(NC(=O)CCc1c(C)nc2c(c1C)c(=O)n(C)c(=O)n2C)c1ccc(OCC)c(OC)c1 (stereo unspecified),nt,nt,nt,nt,nt,-11.0
C[C@H]1CCC[C@@]2(O[C@@H](CCO)C[C@@H](O)[C@@H]2O)O1,73.0%,-1.6,7.7%,10.0,41.6%,6.6
COc1ccc(C(CNC(=O)c2oc3ccc(C)cc3c2C)N2CCOCC2)cc1 (stereo unspecified),nt,nt,nt,nt,nt,-1.3
CCCCn1c(-c2ccc(C(C)(C)C)cc2)nc2cc3[nH]c(=O)c(C(C)C)nc3cc21,?,-2.2,-12.6%,-4.5,4.65µM*,12.0
O=C(COC(=O)c1ccc2c(c1Cl)C(=O)c1ccccc1C2=O)NC1CCCCC1,-19.3%,-2.7,-18.6%,3.2,10.5%,-11.7
COc1ccc(Nc2ncc3c(n2)CC(c2ccc(OC)cc2)CC3=O)cc1 (stereo unspecified),?,-2.4,?,3.5,9.28µM*,22.7
Cc1ccc(CNn2cn[nH]c2=S)cc1,nt,nt,28.1%,nt,nt,7.1
Cc1cc(-c2nnc(CCC(=O)NCc3cc(F)cc(C(F)(F)F)c3)o2)no1,-10.4%,25.0*,0.7%,31.7,-23.3%,23.3
O=C(Nc1ccc(F)c(F)c1)c1cccnc1,nt,1.1,24.3%,-8.2,10.4µM*,34.4
CCOc1ccc(/C=N/NC(=O)c2cc3c(OC)cc(OC)c(OC)c3[nH]2)cc1,?,-2.6,11.2µM*,1.4,?,-2.6
CCOC(=O)CCSc1nc(C)c2cc(C)c(C)cc2n1,5.9%,29.7*,?,43.5*,-27.6%,-26.8
COc1ccc(-c2noc(CSc3nnc(C)n3-c3ccc(C)c(C)c3)n2)c(OC)c1,nt,nt,nt,nt,nt,-1.4
O=C(OCCN1CCCCC1)c1ccc(O)cc1,6.4%,22.7*,12.8%,19.0,nt,35.1
C/C(=N\NC(=O)c1ccccc1)c1ccc(N2CCCCC2)cc1,39.7%,48.3*,-16.5%,77.3*,44.4%,167.5
CCOc1ccc(OCC)c(NC(=O)CSc2nc3cccnc3n2C)c1,?,1.1,6.31µM*,-15.1,42.9%,-62.6*
O=C1COc2ccc3ccccc3c21,30.9%,16.3*,2.6%,40.4,18.8%,-22.8
COc1cccc(OC)c1C1=Nn2c(nnc2-c2ccccc2C)SC1,nt,7.3,nt,6.5,nt,nt
CCCc1cc(C(=O)NCc2cccs2)no1,nt,35.5*,14.5%,60.7,?,60.7
SMILES,Pf growth 48h,CHX counter,HCV inh,Shiga toxin inh,Pf growth 96h,HCMV inh
OC(CN1CCN(c2ccccc2)CC1)Cn1c2ccccc2c2ccccc21 (stereo unspecified),nt,-2.8,2.5%,-15.7,-28.4%,-14.8
CSc1ccccc1OCc1cc(C(=O)N(C)Cc2cnccn2)no1,-16.5%,51.6*,-7.2%,110.2*,?,27.4
C[C@H](NC(=O)c1cc2c(cn1)[nH]c1ccccc12)C(=O)O,?,-3.3,9.0%,-14.9,12.9%,-11.3
COc1ccc(C(=O)N/N=C/c2ccccn2)cc1,nt,nt,nt,nt,nt,6.3
CN(Cc1ccccc1F)c1nc(-c2cccs2)nc2ccccc12,9.28µM*,3.2,?,6.9,-4.3%,-60.0*
CCN1C[C@@H]2[C@@H]3C(=O)N(C)C(=O)[C@@H]3[C@](Cc3ccccc3)(C1=O)N2C(=O)c1ccc(F)cc1,nt,nt,0.2%,nt,nt,10.6
CCCCNC(=S)NC(=O)c1ccc(Cl)cc1Cl,36.9%,31.8*,?,39.9,?,10.5
Cc1cccc(N2C(=O)c3cccc4c(N(C)CCO)ccc(c34)C2=O)c1,?,9.5,11.2µM*,-8.0,5.86µM*,nt
COc1ccc(/C=C2\C(=O)NC(=S)N2C(=O)c2ccc(F)cc2)cc1,18.9%,1.8,14.1%,-2.4,114.8%,-16.0
COc1ccc(Br)cc1CN(C)C(=O)Cc1ccc(OC)c(S(=O)(=O)N2CCOCC2)c1,?,nt,?,nt,6.57µM*,3.6
C/C=C/C(=O)OCC(=O)Nc1ccc(SC(F)F)cc1,12.8%,26.3*,15.5%,35.6,11.6%,-76.2*
O=[N+]([O-])c1cc(-c2cccnc2)n[nH]1,nt,nt,?,nt,nt,-34.3
O=C(CCCOc1ccc(Cl)cc1Cl)N1CCN(c2ccccn2)CC1,?,-1.6,-15.0%,27.1,nt,21.3
O=C(NCc1csc(-c2cccs2)n1)Nc1ccc(F)cc1F,-0.5%,6.6,2.1%,21.1,-8.1%,-7.6
Cc1cc(-c2nnc(CCC(=O)NC(C)c3ccccc3Cl)o2)no1 (stereo unspecified),13.3%,-4.5,10.6%,-4.6,22.7%,21.8
CCC12CN(C(=O)c3ccco3)CC(CC)(CN(C(=O)c3ccco3)C1)C2=O,?,-3.5,27.8%,-3.0,-14.6%,14.6
CCCc1nc(SCC(=O)N2CCC(Cc3ccccc3)CC2)c2c(=O)n(C)c(=O)n(C)c2n1,?,-0.9,10µM*!,-0.9,12.5%,-22.8
CC(=O)Nc1ccc2nc(-c3ccc(Br)o3)[nH]c2c1,219.6%,55.4*,-4.9%,58.0*,-22.8%,20.0
O=C(NCc1ccccc1F)[C@H]1[C@H](CO)[C@H]2Cn3c(cccc3=O)[C@H]2N1CC1CC1,nt,nt,nt,nt,nt,2.6
O=C(N/N=C/c1ccco1)c1[nH]ncc1Br,5.4%,43.2*,nt,120.5*,-3.0%,-35.2
C=CCNC(=O)/C(C#N)=C/c1ccc(OS(=O)(=O)c2ccc(C)cc2)c(OC)c1,-13.4%,1.4,12.6%,21.2,-23.8%,-98.6*
N#Cc1ccccc1NC(=O)CSc1nccn1CCc1ccccc1,46.7%,37.4*,-24.1%,78.2*,-22.3%,113.1
CC(=O)N1CC2(CC(=O)OC(C)C)CN(C(C)=O)CC(CC(=O)OC(C)C)(C1)C2=O,3.9%,-4.1,8.1%,-5.9,11.7µM*,-11.1
COc1ccc(CCN(C)C(=O)c2c(C)noc2C)cc1OC,-11.9%,nt,2.0%,nt,?,-5.7
